Source: PubChem BioAssay (NCI)
The panel holds about 79,000 compounds, 15% with a hit somewhere; the sample as a whole holds those more often. Active and inactive are the calls of the source. Rule as the data show it: active = growth inhibition above about 70%; inactive = the rest.

Legend:
[1] = NCI Yeast Anticancer Drug Screen. Data for the mec2-1 strain (AID 157); conditions: S. cerevisiae mec2-1 strain, stronger effect = higher value
Summary of the method: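 Compounds were applied to mec2-1 yeast cells. Their growth was then compared with that of vehicle-treated cultures to give growth inhibition.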

[2] = NCI Yeast Anticancer Drug Screen. Data for the rad14 strain (AID 159);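 also: 0% = growth of vehicle-treated control cultures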; conditions: S. cerevisiae rad14 strain growth inhibition, stronger effect = higher value
Summary of the method: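 Readout: yeast growth inhibition, referenced to vehicle-only cultures. Strain bears a defined alteration in DNA damage repair.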

[3] = NCI Yeast Anticancer Drug Screen. Data for the sgs1 mgt1 strain (AID 161);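 also: 0% = growth of cultures given vehicle only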; conditions: S. cerevisiae sgs1 mgt1 strain, stronger effect = higher value
Summary of the method: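 Yeast cells carrying a defined DNA-repair defect were exposed to test compounds. Growth inhibition was measured relative to vehicle-treated controls.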

[4] = NCI Yeast Anticancer Drug Screen. Data for the CLN2oe strain (AID 163);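 also: 0% = growth of vehicle-only control cultures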; conditions: S. cerevisiae CLN2oe strain, stronger effect = higher value
Summary of the method: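 Cells of an engineered yeast line with disturbed cell-cycle regulation are treated with compound. Inhibition of growth is then calculated relative to the vehicle-treated reference.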

[5] = NCI Yeast Anticancer Drug Screen. Data for the cln2 rad14 strain (AID 165);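 also: 0% = growth equal to vehicle treated cultures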; conditions: S. cerevisiae cln2 rad14 strain, stronger effect = higher value
Summary of the method: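 Strain: cln2 rad14 yeast, altered in cell cycle control and DNA damage repair. Read-out: growth inhibition vs vehicle.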

[6] = NCI Yeast Anticancer Drug Screen. Data for the bub3 strain (AID 167); conditions: S. cerevisiae bub3 mutant strain, stronger effect = higher value
Summary of the method: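 Part of a panel of yeast mutants defective in DNA damage repair or cell cycle regulation. Each strain is grown with compound, and inhibition is calculated relative to solvent-treated cultures.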

[7] = NCI Yeast Anticancer Drug Screen. Data for the wt2 strain (AID 169);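 also: 0% = growth of vehicle-treated yeast cultures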; conditions: S. cerevisiae wt2 strain growth inhibition, stronger effect = higher value
Summary of the method: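 Growth of compound-treated yeast is measured and expressed as inhibition relative to vehicle-only controls.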

[8] = NCI Yeast Anticancer Drug Screen. Data for the mlh1 strain (AID 171);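 also: 0% = growth of vehicle-treated control cultures of the same strain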; conditions: S. cerevisiae mlh1 strain growth inhibition, stronger effect = higher value
Summary of the method: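 Test agents were incubated with yeast bearing a defined DNA damage repair or cell cycle control alteration; values are growth inhibition normalised to vehicle-treated cultures.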

[9] = NCI Yeast Anticancer Drug Screen. Data for the sgs1 strain (AID 173);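 also: 0% = growth of vehicle-only control cultures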; conditions: S. cerevisiae sgs1 mutant, stronger effect = higher value
Summary of the method: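 Strain with an altered DNA repair or cell cycle pathway exposed to compound. Growth then measured. Value = inhibition versus vehicle control.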

[10] = NCI Yeast Anticancer Drug Screen. Data for the mlh1 rad18 strain (AID 175); conditions: S. cerevisiae mlh1 rad18 strain growth inhibition, stronger effect = higher value
Summary of the method: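 A repair-deficient yeast strain is exposed to test compound, and growth is scored relative to vehicle-treated controls.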

[11] = NCI Yeast Anticancer Drug Screen. Data for the rad18 strain (AID 177); conditions: S. cerevisiae rad18 mutant growth inhibition, stronger effect = higher value
Summary of the method: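 DNA-repair-defective yeast; compound treatment; growth inhibition scored against vehicle.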

[12] = NCI Yeast Anticancer Drug Screen. Data for the rad52 strain (AID 147);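 also: 0% = growth of vehicle-treated control cultures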; conditions: S. cerevisiae rad52 mutant growth inhibition, stronger effect = higher value
Summary of the method: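 Growth of repair-deficient yeast cells was compared between compound-treated and vehicle-treated cultures to give percent inhibition.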

[13] = NCI Yeast Anticancer Drug Screen. Data for the wt1 strain (AID 149);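 also: 0% = growth of vehicle-treated wt1 cultures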; conditions: S. cerevisiae wt1 strain (SPY 50644) growth inhibition, stronger effect = higher value
Summary of the method: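 The wt1 strain was treated with compounds, and growth was compared with vehicle-treated cultures to give inhibition.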

[14] = NCI Yeast Anticancer Drug Screen. Data for the rad50EPP+ strain (AID 151);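 also: 0% = growth of vehicle-treated control cultures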; conditions: S. cerevisiae rad50 mutant strain, stronger effect = higher value
Summary of the method: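 Measured: growth inhibition of rad50EPP+ yeast. Reference: vehicle-treated controls. Screen uses strains with defined genetic alterations in DNA damage repair or cell cycle control.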

[15] = NCI Yeast Anticancer Drug Screen. Data for the mgt1 strain (AID 153); conditions: S. cerevisiae mgt1 mutant growth inhibition, stronger effect = higher value
Summary of the method: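 Compounds were applied to mgt1 mutant yeast, and growth was then compared against vehicle-treated control cultures to give percent inhibition.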

[16] = NCI Yeast Anticancer Drug Screen. Data for the rad50 strain (AID 155);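 also: 0% = growth of vehicle-only cultures of the same strain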; conditions: S. cerevisiae rad50 strain growth inhibition, stronger effect = higher value
Summary of the method: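 Cells are treated with compound, grown, and their growth is then scored against vehicle-only cultures of the same repair-deficient yeast strain.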

[17] = at 5.0 µM (retest, dose inferred, filed as 0.5)
[18] = at 50.0 µM (retest, dose inferred, filed as 5.0)

Measured: growth inhibition

Nc1ccc(S(=O)(=O)Nc2ccc(Nc3c4ccccc4nc4ccccc34)cc2)cc1
active: [1]; at 100.0 µM 77% | [9]; at 100.0 µM 79%
inactive: [1]; [17] -24% | [1]; at 11.0 µM 6% | [1]; at 33.0 µM 19% | [1]; [18] 31% | [1]; at 50.0 µM 57.4% | [2]; at 1.2 µM 7% | [2]; at 3.7 µM 18% | [2]; at 11.0 µM 14% | [2]; at 33.0 µM 25% | [2]; at 100.0 µM 58% | [3]; [17] -7% | [3]; [18] 19% | [3]; at 50.0 µM 21% | [4]; at 1.2 µM -29% | [4]; at 3.7 µM -5% | [4]; at 11.0 µM -15% | [4]; at 33.0 µM 4% | [4]; at 100.0 µM 33% | [5]; [17] -3% | [5]; [18] 7% | [5]; at 50.0 µM 13.8% | [6]; at 1.2 µM 8% | [6]; at 3.7 µM 31% | [6]; [17] -18% | [6]; at 11.0 µM 15% | [6]; at 33.0 µM 4% | [6]; [18] -4% | [6]; at 50.0 µM -22.1% | [6]; at 100.0 µM 39% | [7]; at 1.2 µM -42% | [7]; at 3.7 µM -39% | [7]; at 11.0 µM -38% | [7]; at 33.0 µM -30% | [7]; at 100.0 µM 60% | [8]; at 1.2 µM 4% | [8]; at 3.7 µM 24% | [8]; at 11.0 µM 23% | [8]; at 33.0 µM 24% | [8]; at 100.0 µM 60% | [9]; at 1.2 µM 8% | [9]; at 3.7 µM 17% | [9]; at 11.0 µM 24% | [9]; at 33.0 µM 43% | [10]; [17] 0% | [10]; [18] 19% | [11]; at 1.2 µM 17% | [11]; at 3.7 µM 11% | [11]; at 11.0 µM 6% | [11]; at 33.0 µM 6% | [11]; at 100.0 µM 58%

Cc1c(-c2ccccc2)[nH]c2ccccc12
inactive: [12]; at 1.2 µM -7% | [12]; at 3.7 µM -8% | [12]; at 11.0 µM -4% | [13]; at 1.2 µM -21% | [13]; at 3.7 µM -12% | [13]; at 11.0 µM -23% | [14]; at 1.2 µM -2% | [14]; at 3.7 µM 20% | [14]; at 11.0 µM 16% | [14]; at 33.0 µM 52% | [15]; at 1.2 µM -19% | [15]; at 3.7 µM -12% | [15]; at 11.0 µM -11% | [16]; at 1.2 µM -4% | [16]; at 3.7 µM -8% | [16]; [17] 33% | [16]; at 11.0 µM -12% | [1]; at 1.2 µM -2% | [1]; at 3.7 µM 8% | [1]; [17] 48% | [1]; at 11.0 µM -2% | [2]; at 1.2 µM -2% | [2]; at 3.7 µM 0% | [2]; at 11.0 µM 2% | [3]; [17] -1% | [4]; at 1.2 µM 5% | [4]; at 3.7 µM 3% | [4]; at 11.0 µM 1% | [5]; [17] 51% | [6]; at 1.2 µM -6% | [6]; at 3.7 µM -7% | [6]; [17] 22% | [6]; at 11.0 µM -15% | [7]; at 1.2 µM 10% | [7]; at 3.7 µM 5% | [7]; at 11.0 µM 6% | [7]; at 33.0 µM 68% | [8]; at 1.2 µM 7% | [8]; at 3.7 µM 8% | [8]; at 11.0 µM 6% | [9]; at 1.2 µM 14% | [9]; at 3.7 µM 19% | [9]; at 11.0 µM 14% | [10]; [17] 38% | [11]; at 1.2 µM 3% | [11]; at 3.7 µM 5% | [11]; at 11.0 µM -9%
active: [12]; at 33.0 µM 94% | [12]; at 100.0 µM 99% | [13]; at 33.0 µM 92% | [13]; at 100.0 µM 98% | [14]; at 100.0 µM 98% | [15]; at 33.0 µM 95% | [15]; at 100.0 µM 98% | [16]; at 33.0 µM 95% | [16]; [18] 81% | [16]; at 50.0 µM 91.3% | [16]; at 100.0 µM 98% | [1]; at 33.0 µM 94% | [1]; [18] 85% | [1]; at 50.0 µM 92.5% | [1]; at 100.0 µM 98% | [2]; at 33.0 µM 95% | [2]; at 100.0 µM 98% | [3]; [18] 99% | [3]; at 50.0 µM 93.5% | [4]; at 33.0 µM 98% | [4]; at 100.0 µM 99% | [5]; [18] 99% | [5]; at 50.0 µM 92.3% | [6]; at 33.0 µM 95% | [6]; [18] 98% | [6]; at 50.0 µM 91.8% | [6]; at 100.0 µM 98% | [7]; at 100.0 µM 99% | [8]; at 33.0 µM 96% | [8]; at 100.0 µM 98% | [9]; at 33.0 µM 97% | [9]; at 100.0 µM 100% | [10]; [18] 96% | [10]; at 50.0 µM 91.2% | [11]; at 33.0 µM 97% | [11]; at 100.0 µM 99%
